# Screening results deposited in PubChem by National Center for Advancing Translational Sciences (NCATS).
# Rows were chosen to be rich in hits. Some 11% of all compounds tested hit in one or more screens of this group.
# Pf growth 48h: Primary qHTS for delayed death inhibitors of the malarial parasite plastid, 48 hour incubation; hit rate 5.9% among 310,000; P. falciparum luciferase growth in erythrocytes, 48 h; AID 504832, 2011; Potency, µM (highest dose often 28.7 µM), for inactives: top-dose activity change, negative = inhibition, hits mostly inhibitors; note: % is set by controls: 0 for no effect and ±100 for the full control effect
#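 Growth was read as firefly luciferase luminescence after a 48 h, 37 C, 5% CO2 exposure of compounds to reporter-bearing P. falciparum cultures (0.1% parasitemia, 2% hematocrit final) in Albumax-supplemented RPMI 1640.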
# AMA1-RON2 inh: qHTS for Inhibitors of AMA1-RON; Towards Development of Antimalarial Drug Lead: Primary Screen; Plasmodium falciparum AMA1 (3D7) - RON2 peptide interaction; AlphaScreen AMA1-biotinylated RON2 peptide binding; Potency, µM (top dose mostly 58.2 µM), inactives show at the top dose activity change, negative = inhibition, most hits filed as inhibitors; hit rate 0.2% among 360,000; AID 720542, 2013;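 note: 0% = vehicle wells and -100% = peptide control; nearly all actives have a fitted effect of over 45% in size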
#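 AMA1 (3D7) with his tag at 25 nM final met compounds first, then biotinylated RON2 peptide at 25 nM; detection used donor plus acceptor beads, 10 µg/mL apiece, read by AlphaScreen after 30 min at room temperature.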
# Pf growth 96h: Primary qHTS for delayed death inhibitors of the malarial parasite plastid, 96 hour incubation; P. falciparum luciferase reporter growth, 96 h; Potency, µM (titrated, usually from 28.7 µM), for the others: top-dose activity change, negative = inhibition, most hits filed as inhibitors; hit rate 6.9% among 320,000; note: % is set by controls: 0 for no effect and ±100 for the full control effect
#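 P. falciparum expressing integrated firefly luciferase grown in erythrocytes (2% hematocrit, 0.05% parasitemia final) with compounds for 96 hours at 37 C, 5% CO2. Growth inhibition read as loss of luminescence after adding luciferase detection reagent.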
# NS1 inh: qHTS Assay for Inhibitors of Influenza NS1 Protein Function | hit rate 0.4% among 270,000 | Potency, µM (titrated, usually from 46.1 µM), for the others: at the top dose activity, positive = more growth; calls by dose curve; note: actives are rising curves; nearly all actives have a fitted effect of over 50% in size
#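 Recovery from NS1-induced slow growth read by OD600 in budding yeast switched to galactose assay medium (pH 6.0, -URA) at 1:100 dilution. Compound 23 nl per well; the matching strain lacking NS1 serves as control.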
# Sm TGR inh: qHTS Assay for the Inhibitors of Schistosoma Mansoni Peroxiredoxins; Schistosoma mansoni thioredoxin glutathione reductase (TGR), Q962Y6; purified TGR, DTNB reduction, TNB absorbance 405 nm; Potency, µM (series often up to 114 µM), without a hit: at the highest dose activity change, negative = inhibition, usual class: inhibitors; hit rate 3% among 360,000; note: % is set by controls: 0 for no effect and ±100 for the full control effect; nearly all actives have a fitted effect of over 60% in size
#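 Kinetic colorimetric format: TGR-catalysed, NADPH-driven DTNB reduction monitored via TNB absorbance. Enzyme dispensed at 20 nM; compound exposure 15 min at room temperature before reaction start.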
# An asterisk follows results filed as active; ? = inconclusive; nt = no result shown; [ ] = remark or other dose. Unless noted, calls come from the whole dose curve; as a rule, active = well fitted curve in the direction sought with a large enough effect; inconclusive = small, poorly fitted or top-dose-only effect, or another doubt; inactive = no such curve, though single readings can be large; an effect the other way counts as inactive or inconclusive. Potency is the fitted concentration of half-maximal effect.
SMILES,Pf growth 48h,AMA1-RON2 inh,Pf growth 96h,NS1 inh,Sm TGR inh
O=C(NC(=S)NCc1ccccc1)c1ccc2c(c1)OCO2,43%,23%,-5%,16%,40µM*
COc1ccc(NC(=O)CCS(=O)(=O)c2nc(-c3ccc4c(c3)OCO4)cc(C(F)(F)F)n2)c(OC)c1,nt,nt,nt,nt,-21%
CSc1ccccc1NC(=O)c1ccc(N2CCCC2=O)cc1,173%,2%,216%,nt,-23%
COc1ccc(C(C(=O)NC2CCCCC2)N(Cc2cccs2)C(=O)Cc2c[nH]c3ccccc23)cc1OC (stereo not given),9.3µM*,19%,?,18%,0%
C[n+]1ccc(/C=C/c2ccccc2O)c2ccccc21,10µM*,-5%,?,nt,-13%
Cn1nccc1C(=O)N1CCC(Cc2ccccc2)CC1,68%,0%,?,-6%,-1%
CCOC(=O)c1noc2nc(C)n(CC(=O)Nc3ccc(OC)c(Cl)c3)c(=O)c12,nt,nt,nt,nt,2%
Cc1ccc(NCc2n[nH]c(=S)n2Cc2ccccc2)cc1Cl,36%,71%,18%,-2%,19%
COc1ccc(C2C(C(=O)N3CCC(C(N)=O)CC3)CC(=O)N2c2ccc(OC)cc2)cc1 (stereo not given),?,9%,5.2µM*,nt,-3%
COc1ccc(CNS(=O)(=O)c2ccc(C(=O)N(C)C)s2)cc1,nt,nt,nt,nt,5%
CCCCn1nc(C(=O)Nc2c(C)n(C)n(-c3ccccc3)c2=O)c2ccccc2c1=O,?,-3%,15µM*,nt,-11%
Cc1cccc(Cn2cnc3c(nnn3Cc3ccc(Cl)cc3)c2=O)c1,?,35%,4.1µM*,1%,-13%
Cc1ccc(Cl)cc1-c1ccc(C=Nc2ccc(N3CCOCC3)cc2)o1,-1%,11µM*,29%,7%,?
CCN(CC)S(=O)(=O)c1ccc2c(c1)c(C(=O)O)cn2C,8%,0%,6.6µM*,2%,1%
COc1ccc(CCC(=O)Nc2sc(C(=O)N(C)C)c(C)c2C#N)cc1,0%,-3%,?,1%,-12%
COc1ccc(-c2nnc3ccc(SC)nn23)cc1,71%,20%,4.7µM*,-88%,9%
CC(C)NC(=O)CCc1nc2cccnc2n1-c1ccccc1,10%,2%,5%,3%,5%
COc1ccc(C(=O)c2coc3ccc(O)c(CN4CCCCC4)c23)cc1,7.4µM*,0%,57%,-16%,-5%
CC(=O)Oc1cccc(N2C(=O)C3C4C=CC(C4=C(C)C)C3C2=O)c1 (stereo not given),10%,-2%,-6%,-101%,-24%
O=C(C(O)c1ccc(Br)cc1)N1CCC(Nc2ccc3[nH]ncc3c2)CC1 (stereo not given),nt,13%,nt,nt,nt
c1csc(-c2csc3nc(CN4CCOCC4)nc(NCc4ccc5c(c4)OCO5)c23)c1,?,-29%,8.3µM*,-37%,-20%
COc1ccc2c(c1)CC(C(=O)NCCCN1CCN(c3ccc(F)cc3)CC1)CO2 (stereo not given),nt,nt,nt,nt,-10%
CCN(c1ccccc1)S(=O)(=O)c1ccc(Cl)c(C(=O)N(CC2CCCO2)C2CCS(=O)(=O)C2)c1 (stereo not given),1.7µM*,30%,?,nt,7%
Cc1ccc(C(CCN(Cc2ccccc2)C(=O)c2ccco2)c2ccco2)cc1 (stereo not given),?,-16%,13µM*,19%,20µM*
Cc1ccc(NC(=O)N2CCc3cc(S(=O)(=O)N4CCC(C)CC4)ccc32)cc1F,nt,nt,nt,nt,-1%
SMILES,Pf growth 48h,AMA1-RON2 inh,Pf growth 96h,NS1 inh,Sm TGR inh
CC(=O)Nc1cncc(-c2cccc(N(C)C)c2)n1,nt,-2%,nt,nt,nt
N=C1S/C(=C\c2ccc(-c3cccc(Cl)c3)o2)C(=O)N1c1nccs1,4.7µM*,71%,?,9%,-20%
CN(C)C(=O)c1ccc(NC(=O)CSc2nnc(-c3ccc4c(c3)OCO4)o2)cc1,1%,-3%,?,nt,1%
CCCCNC(=O)c1cccc(S(=O)(=O)N2CC3(C)CC2CC(C)(C)C3)c1 (stereo not given),?,5%,12µM*,nt,-11%
O=c1ccc2cc(S(=O)(=O)Nc3ccc(Br)cc3)ccc2o1,3%,3%,?,-8%,7%
CC1CCCC(C)N1C(=O)CSc1nnc(COc2ccc(F)cc2)o1 (stereo not given),-19%,2%,6%,-4%,94%
CCOC(=O)C1=C(Cc2ccc(C)cc2)C(=O)c2ccccc2C1=O,nt,nt,2.3µM*,-190%,8.9µM*
COc1ccc(Cl)cc1NC(=O)CN(C)C(=O)c1cn(-c2ccccc2)nc1-c1cccnc1,?,-6%,10µM*,nt,-3%
CCOc1ccc(CNc2ccc(N3CCN(Cc4ccccc4)CC3)cc2)cc1,3%,-12%,9.3µM*,-4%,-23%
COc1ccc2nc3sc(C(=O)N4CCN(c5ccccc5)CC4)cc3cc2c1,nt,nt,nt,nt,9%
Cc1cc(C(=O)N2CCC(C)(C(=O)NS(=O)(=O)C3CC3)C2)n(C(C)(C)C)n1 (stereo not given),nt,-3%,nt,nt,nt
CCOC(=O)C1=CN(CC2CCCO2)C=C(C(=O)OCC)C1c1ccccc1C(F)(F)F (stereo not given),8.3µM*,43%,?,-4%,nt
NNS(=O)(=O)c1cc(C(=O)O)cc(C(=O)O)c1,nt,nt,nt,-7%,nt
Cn1ccc2c(N3CCCCC3)cc3c(c21)C1CCC3C1 (stereo not given),nt,16µM*,nt,nt,nt
COc1cc(C(=O)OCCNC(=O)c2cccnc2)cc(OC)c1OC,nt,1%,nt,nt,nt
Cc1ccccc1NC(=O)CSc1ccc(-c2cccnc2)nn1,-29%,-2%,10µM*,7%,2%
COc1ccc(/C=N/Nc2nc(-c3ccc(C)cc3)c(NC(C)=O)s2)cc1,2.3µM*,41%,4.7µM*,18%,4%
CCc1ccccc1NC(=O)CN(C)C(=O)c1cc(C2CC2)nc2c1cnn2C(C)C,12µM*,0%,?,nt,-4%
Cc1ccccc1CC(=O)OCC(=O)Nc1ccc(C)c(S(=O)(=O)N2CCCCC2)c1,10µM*,-7%,?,nt,0%
O=C(O)CCc1nn2c3ccccc3n(Cc3ccccc3F)c2nc1=O,9%,4%,0%,nt,10%
